The record followed here is publication PMC5540273 (PLoS ONE, 2017).

SMILES strings stand for the structures.
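Note: KINOMEscan kinase panel screen.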

In this assay the test system is CAMK1G. Particulars: concentration: 1 μM, replicates: in singlicate; n = 1.
`Oc1ccc2ncnc(Nc3ccc(OCc4ccccc4)cc3)c2c1` [GI262866]: the “%Inh” value was 0%.

As to `FC(F)(F)c1ccc(-c2cc(-c3c[nH]nc3-c3ccccn3)ccn2)cc1` [GW599550], the “%Inh” value worked out at 1%.

As for `CCc1nc(-c2cccc(C)c2)c(-c2ccnc(NC(=O)c3ccccc3)c2)s1`, the “%Inh” value amounted to 0%.

Take `CN1c2ccc(-c3ccc(C(=O)NCCO)cc3)cc2-c2[nH]ncc2S1(=O)=O`: the “%Inh” value is 0%.

`O=C(c1ccc(-c2cc(-c3c[nH]nc3-c3ccccn3)ccn2)cc1)N1CCCC1` [GW792479]: the “%Inh” value was found to be 0%.

Turning to `COc1ccc(-c2oc3ncnc(N)c3c2-c2ccc(OC)cc2)cc1` [SB-589132], the “%Inh” value is reported as 0%.

For `CCc1nc(-c2cccc(N(C)S(=O)(=O)c3ccccc3)c2)c(-c2ccnc(Nc3ccc(N4CCN(C(C)=O)CC4)nc3)n2)s1` [GSK1645895], the “%Inh” value is given as 16%.

Regarding `Fc1cccc(COc2ccc(Nc3ncnc4cc[nH]c34)cc2Cl)c1`, the “%Inh” value came out at 10%.

As for `Cl.c1ccc(Cn2ncc3cc(Nc4ncnc5ccccc45)ccc32)cc1` [GW273749], the “%Inh” value is recorded as 23%.

Turning to `COC(=O)c1cccc(NC(=O)NCCNc2ccnc(Nc3ccc(F)cc3)n2)c1` [GSK1379883], the “%Inh” value is given as 0%.

For the molecule `Cl.c1ccc(Cn2ccc3cc(Nc4ncnc5ccccc45)ccc32)cc1` [GW275568], the “%Inh” value came to 8%.

In the case of `COc1ccc(Nc2nccc(N3CCC(NC(=O)c4cccc(NC(C)=O)c4)C3)n2)cc1` (stereo not shown) [GSK1379732], the “%Inh” value is reported as 0%.

`Nc1nccc2scc(-c3ccc4c(c3)CCN4C(=O)Cc3cc(F)ccc3F)c12` [GSK2587663]: the “%Inh” value amounted to 4%.
